# Source: PubChem (National Center for Advancing Translational Sciences (NCATS))
# KB-V1 cytotox: KB-V1 MDR subline cytotoxicity; KB-V1 MDR cells viability, CellTiter-Glo, 72 h; Potency, µM (titrated, usually from 46.1 µM), usual class: cytotoxic; actives 3.4% (n = 400,000); AID 1347076; further: on the % scale 0 is the no-effect control and ±100 the full control effect; nearly all actives have a fitted effect of over 60% in size
#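 Cells of the MDR subline KB-V1 are plated, dosed with compound at multiple concentrations, and incubated 72 h at 37 degrees C; CellTiter-Glo is then added and luminescence read after 10 min.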
# TSG101-PTAP inh: blocks PTAP/TSG101 interaction to inhibit HIV-1 budding. Fluorescence polarization, FITC-PTAP peptide / Tsg101 binding. Potency, µM (doses to about 115 µM), for the others: at the top dose activity change, negative = inhibition, usual class: inhibitors. 340,000 tested, under 10 active; active means well fitted inhibition curve with a large enough effect in the main read-out, with a control signal flat, not every such curve was filed as active; inconclusive means small, poorly fitted or top-dose-only effect, or effect the other way, or a change in a side signal; inactive means no such curve, though single readings can be large or run the other way; further: % of control where 0% means no effect
# Target sequence (Q99816 whole entry, looked up): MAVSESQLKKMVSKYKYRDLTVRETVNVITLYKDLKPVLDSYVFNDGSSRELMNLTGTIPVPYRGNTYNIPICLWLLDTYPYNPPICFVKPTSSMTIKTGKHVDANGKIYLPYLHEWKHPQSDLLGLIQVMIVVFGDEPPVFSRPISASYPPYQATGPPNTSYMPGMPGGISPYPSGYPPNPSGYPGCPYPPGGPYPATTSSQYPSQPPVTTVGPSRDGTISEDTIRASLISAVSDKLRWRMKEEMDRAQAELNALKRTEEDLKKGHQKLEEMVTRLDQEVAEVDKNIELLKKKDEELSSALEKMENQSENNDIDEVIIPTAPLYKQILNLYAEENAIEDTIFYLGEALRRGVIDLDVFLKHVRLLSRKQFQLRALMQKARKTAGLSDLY
#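 FP read-out: FITC-PTAP peptide, 50 nM final, binding Tsg101 binding domain, 10 uM final; 20 min, r.t.; 10 mM HEPES pH 7.5, 0.15 M NaCl, 0.01% Tween 20, 3 mM EDTA, 0.1 mM TCEP.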
# MCF10A rereplic: inducers of DNA re-replication in MCF 10A breast cells; AID 624296; actives 2.9% (n = 350,000); Potency, µM (titrated, usually from 46.1 µM), for the others: at the top dose activity, positive = re-replication, usual class: activators; MCF 10A DNA re-replication, Hoechst nuclear intensity, 48 h; further: % of control where 0% means no effect; nearly all actives have a fitted effect of over 50% in size
# SW480 rereplic: DNA re-replication induction in SW480 cells; actives 1.8% (n = 340,000); Potency, µM (titrated, usually from 46.1 µM), without a hit: top-dose re-replication activation, hits mostly activators; SW480 DNA re-replication, Hoechst DNA content imaging, 48 h; further: % of control where 0% means no effect; nearly all actives have a fitted effect of over 55% in size
#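 Image-based read-out: total Hoechst fluorescence of nuclei (405 nm excitation, 500-530 nm emission), with hits raising the fraction of high-intensity nuclei. SW480 colon cells incubated 48 hr with compounds at 37 C.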
# RGS4 inh: blocks human RGS4-accelerated GTP hydrolysis. P49798. Transcreener GDP fluorescence polarization, RGS4-accelerated GTP hydrolysis. Potency, µM (series often up to 114 µM), for inactives: at the top dose activity change, negative = inhibition, actives largely listed as inhibitors. actives 0.039% (n = 390,000). AID 504845; further: on the % scale 0 is the no-effect control and ±100 the full control effect; nearly all actives have a fitted effect of over 75% in size
# Target sequence (P49798 whole entry, looked up): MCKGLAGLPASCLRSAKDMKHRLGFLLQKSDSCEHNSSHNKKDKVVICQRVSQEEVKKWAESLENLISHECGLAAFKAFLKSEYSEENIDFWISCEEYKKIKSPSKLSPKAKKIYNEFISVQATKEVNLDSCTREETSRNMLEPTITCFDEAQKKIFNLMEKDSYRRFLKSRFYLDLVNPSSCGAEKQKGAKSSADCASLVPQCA
#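 MLSMR compounds (23 nl, pin-transferred) preincubated 10 min at room temperature with a 500nM (2x) first reagent, then RGS4 at 900nM (2x) plus Transcreener GDP mix added; fluorescence polarization (620/688 nm) read before and after 90 min at 30 °C.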
# KB-3-1 tox: KB-3-1 parental cell cytotoxicity; KB-3-1 viability, CellTiter-Glo ATP luminescence, 72 h; AID 1347075; actives 1.4% (n = 400,000); Potency, µM (highest dose often 46.1 µM), usual class: cytotoxic; further: on the % scale 0 is the no-effect control and ±100 the full control effect; nearly all actives have a fitted effect of over 60% in size
#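 Here the drug-naive KB-3-1 line serves as comparator for MDR sub-line selectivity; cells received compound titrations, 72 h at 37 °C, then CellTiter-Glo readout.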
# Active calls of the source: *; i = inactive; ? = inconclusive; · = no result given; [ ] = remark or other dose. Rows were chosen to be rich in hits. Some 6.6% of all compounds tested hit in one or more screens of this group. Unless noted, the call rests on the fitted dose curve; in most records, active means well fitted curve in the direction sought with a large enough effect; inconclusive means small, poorly fitted or top-dose-only effect, or another doubt; inactive means no such curve, though single readings can be large; an effect the other way counts as inactive or inconclusive. Potency means the concentration at half of the fitted maximal effect.
SMILES,KB-V1 cytotox,TSG101-PTAP inh,MCF10A rereplic,SW480 rereplic,RGS4 inh,KB-3-1 tox
O=C1S/C(=C\c2ccc(O)c([N+](=O)[O-])c2)C(=O)N1c1ccccc1Cl,i,-3.1%,1.64µM*,-69.5%,-10.3%,i
Cc1ccc(Cc2cnc(NC(=O)c3ccc4c(c3)CC(c3ccccc3)OC4=O)s2)cc1 (stereo not given),i,·,·,·,-7.5%,i
Cc1ccc(N2CC(NC(=O)c3ccco3)CC2=O)cc1 (stereo not given),·,·,·,·,-0.5%,·
Cc1nc(SCC(=O)NC2CCCC2)c2c(C)c(C)sc2n1,i,-2.0%,?,-0.1%,-2.7%,i
COc1ccc(Cn2nnnc2CN2CCc3ccccc32)cc1,i,-20.8%,9.4%,23.1µM*,-23.4%,i
CCN(Cc1ccccc1)C(=O)CCS(=O)(=O)c1cc(Br)cc2c1N(C(=O)C1CC1)CC2,i,·,·,·,-21.5%,i
COCc1cc(S(=O)c2ccc(Cl)cc2)nc(C)n1 (stereo not given),i,-1.7%,14.6µM*,?,?,i
Fc1ccc(-c2nc(-c3c[nH]c4ccccc34)cs2)cc1,i,·,·,·,·,?
CCOc1cc(C2Nc3ccccc3C(=O)N2Cc2ccco2)ccc1O (stereo not given),i,·,·,·,-18.6%,i
O=C(NCc1ccccc1)c1onc(CSc2ccc(F)cc2)c1C(=O)NCc1ccccc1,i,2.6%,17.3%,6.0%,13.1%,i
CCOc1ccc(CNC(=O)C2CCN(C(=O)c3sccc3-n3cccc3)CC2)cc1,·,·,·,·,13.1%,·
CCC(=O)O[C@@H](OP(=O)(CCCCc1ccccc1)CC(=O)N1C[C@H](C2CCCCC2)C[C@H]1C(=O)O)C(C)C (stereo not given in full),·,·,14.5%,1.4%,·,·
Cc1ccnc(NC(=S)N2CCN(C)CC2)c1,i,·,·,·,·,i
COc1ccc2oc(C(=O)N3CCN(C/C=C/c4ccccc4)CC3)c(C)c2c1,i,-5.8%,23.1µM*,2.8%,10.1%,i
O=C(N/N=C/c1ccc([N+](=O)[O-])o1)c1ccccc1-n1cccc1,?,-0.5%,23.1µM*,2µM*,24.5%,?
O=C(Nc1ccc2c(c1)OCO2)c1cnn2c(C(F)(F)F)cc(-c3ccco3)nc12,i,-6.7%,-0.7%,-0.4%,7.1%,i
Cc1ccc(Cl)cc1NC(=O)c1cc2ccccc2cc1O,?,-2.9%,7.31µM*,?,-17.8%,9.2µM*
O=C(O)C1CC=CCC1C(=O)N1CCN(c2nc(-c3ccccc3Cl)c3cc(Br)ccc3n2)CC1 (stereo not given),i,-7.1%,23.1µM*,18.4µM*,?,i
CCC(C)NC(=O)CSc1nc2cc3c(cc2c(=O)n1CCCCCC(=O)NCc1ccc2c(c1)OCO2)OCO3 (stereo not given),·,·,·,·,-1.4%,·
O=C1C(C2=NC(C(=O)O)C3C(=O)N(c4ccccc4)C(=O)C23)=C(O)c2ccccc21 (stereo not given),i,-6.2%,4.4%,-0.2%,-42.8%,i
C[C@@]12C(=O)Nc3cc(F)ccc3C(=O)N1[C@H]1c3cc(Br)ccc3OC[C@@H]1[C@@H]2c1ccccc1,?,·,7.31µM*,?,-2.6%,?
Cn1c(=O)n(Cc2ccc(Cl)cc2)c(=O)c2c1nc1n2CCN1Cc1ccco1,11.6µM*,-2.1%,6.5%,-0.9%,-11.1%,?
O=C(NC(=S)Nc1ccc(Cl)c(C(=O)O)c1)c1cccc(COc2ccccc2)c1,i,-2.7%,18.0%,3.9%,-30.0%,i
CC(=O)N1CCc2c(sc3c2c(=O)n(-c2ccc(C)cc2)c(=O)n3Cc2ccccc2C)C1,i,·,·,·,-3.3%,i
COc1ccc(Nc2nc(-c3sc(C)nc3C)cs2)cc1,1.64µM*,-2.2%,?,1.46µM*,-38.3%,5.8µM*
SMILES,KB-V1 cytotox,TSG101-PTAP inh,MCF10A rereplic,SW480 rereplic,RGS4 inh,KB-3-1 tox
Cc1ccc(-c2csc(NC(=O)CSc3nnc4c(n3)[nH]c3ccccc34)n2)cc1,?,-1.3%,16.4µM*,?,-29.5%,?
CCn1c(CCNC(=O)c2ccc(OC)cc2)nnc1SCc1ccc(Cl)c(Cl)c1,4.61µM*,-1.6%,22.9%,-134.3%,-6.2%,?
O=c1c(-c2cc3ccccc3o2)[n+]([O-])c2ccccc2n1OCc1ccccn1,3.66µM*,?,?,1.9%,-11.2%,i
CC(C)(C)c1ccc(C(=O)Nc2ccc(-c3nc4ccccc4[nH]3)cc2)cc1,i,·,·,·,·,i
C=CCn1cccc(/C=C/C(=O)c2ccc(C(C)(C)C)cc2)c1=S,?,-3.4%,13µM*,?,?,i
C(=C\c1nc2ccccc2[nH]1)/c1ccccc1,i,-1.0%,5.17µM*,14.6µM*,28.4%,18.4µM*
CCn1c(COc2ccccc2C)nnc1SCC(=O)OC,i,-6.8%,1.4%,-2.4%,-9.4%,i
COc1ccc(C=O)cc1COc1ccc([N+](=O)[O-])c(C)c1,i,-3.2%,?,14.6µM*,1.9%,i
Cc1[nH][nH]c(=O)c1N=Nc1ccccc1Cl,?,1.0%,2.1%,-11.0%,22.7%,?
N=c1cc(C2(O)CCCCC2)n2c(nc3ccccc32)s1,16.4µM*,-2.9%,18.4µM*,?,6.7%,?
CCc1cc2c(cc3c(=O)n(CC(=O)N4CCCCC4)nc(CC)n32)s1,·,·,·,·,15.8%,·
CCCCCn1c(SCC(=O)OCC)nc2cc(C(=O)NCc3ccco3)ccc2c1=O,20.6µM*,0.9%,9.3%,-7.3%,-30.4%,i
O=C(NC(c1ccccc1)c1ccccc1)C1(c2cccs2)CCOCC1,5.17µM*,0.6%,-0.1%,-0.1%,17.0%,i
Cc1ccc(-c2csc(=S)n2CC(=O)OCC(=O)NCc2ccco2)cc1,?,0.6%,?,-1.1%,-22.8%,i
CCOC(=O)c1c(NC(=O)N/N=C/c2ccccc2OCC)sc(C(C)=O)c1C,?,-3.3%,?,4.4%,9.1%,16.4µM*
COc1cccc(C=NNC(=S)NN=Cc2cccc(OC)c2OC)c1OC,?,-6.3%,18.4µM*,-3.7%,?,i
CNC(=S)N/N=C/c1ccc(-c2cc([N+](=O)[O-])ccc2Cl)o1,i,0.2%,4.3%,-4.7%,-5.0%,7.31µM*
